Assay outcomes (PubChem)
ERG Ets-DNA blk: ERG Ets/DNA interaction inhibition; P11308; Potency, µM (titrated, usually from 76.9 µM), usual class: inhibitors; AID 624246; fluorescence polarization, His-ERG Ets domain / labelled DNA; hit rate 0.028% among 370,000; active = well fitted inhibition curve with a large enough effect in the polarisation, with a control signal flat; inconclusive = small, poorly fitted or top-dose-only effect, or effect the other way, or a change in a side signal; inactive = no such curve, though single readings can be large or run the other way; the % refers to the polarisation;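 note: polarization taken with two DNA probes labelled with fluorescein and Texas red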
Target sequence (P11308 whole entry, looked up, the tested form may be a part): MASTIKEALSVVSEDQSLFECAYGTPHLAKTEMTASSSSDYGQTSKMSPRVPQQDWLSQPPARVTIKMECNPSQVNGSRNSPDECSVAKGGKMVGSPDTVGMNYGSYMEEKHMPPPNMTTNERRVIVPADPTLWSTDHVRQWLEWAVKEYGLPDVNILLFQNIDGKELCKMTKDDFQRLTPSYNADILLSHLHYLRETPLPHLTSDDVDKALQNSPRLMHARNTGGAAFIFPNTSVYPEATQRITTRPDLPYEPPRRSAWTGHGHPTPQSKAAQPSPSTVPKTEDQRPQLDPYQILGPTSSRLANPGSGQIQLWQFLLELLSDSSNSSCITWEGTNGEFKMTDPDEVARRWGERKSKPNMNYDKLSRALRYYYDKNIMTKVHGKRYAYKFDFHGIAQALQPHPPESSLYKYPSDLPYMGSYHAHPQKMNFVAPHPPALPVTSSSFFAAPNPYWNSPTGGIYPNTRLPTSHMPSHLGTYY
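His-tagged ERG Ets domain (1 uM in the protein solution; 300mM KCl, 50mM Tris-HCl, 1mM EDTA, 1mM DTT, pH 7.5) received compound, then a probe mix of 5 nM fluorescein-DNA and 100nM Texas-615-DNA. Fluorescence polarization was read for both dyes.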
Nrf2 activator: Nrf2 pathway activation | AREc32 ARE-luciferase reporter (MCF7-derived line), luminescence, 24 h | Potency, µM (top dose mostly 46.1 µM), usual class: activators | hit rate 0.31% among 410,000 | AID 624171; note: nearly all actives have a fitted effect of over 65% in size
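Reporter line AREc32 (ARE-Fluc), seeded overnight in OPTI-MEM with 5% FBS; compound pin-transferred, 24 hr at 37 deg C, 5% CO2; luminescent read-out.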
A549 tox-1: A549 cytotoxicity, counter-screen for Nrf2 inhibitors. A549 ARE-Fluc cells, CellTiter-Fluor viability, 18-24 h. Potency, µM (series often up to 46 µM), most hits filed as inhibitors. hit rate 0.16% among 390,000. AID 504648
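Cytotoxicity counterscreen: CellTiter-Fluor fluorescence was measured in A549 ARE_Fluc cells after 18-24 h of compound exposure in a concentration series. The subsequent BugLite luminescent read reports ARE-luciferase activity.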
Nrf2 block: inhibitors of Nrf2 signaling; A549 ARE-Fluc reporter, luciferase luminescence, 18-24 h; Potency, µM (series often up to 46 µM), hits mostly inhibitors; hit rate 2.1% among 360,000; AID 504444; note: nearly all actives have a fitted effect of over 60% in size
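A549 ARE_Fluc cells, 5000/well, 5% FBS OPTI-MEM; compounds in dose-response, 18-24 h at 37 °C/5% CO2; CellTiter-Fluor viability read (Ex 405/Em 525), then BugLite luciferase luminescence = Nrf2 activity.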
12-LOX inh: ALOX12 (human) lipoxygenase inhibition; AID 1671190; purified 12hLO, xylenol orange hydroperoxide absorbance; Potency, µM (series often up to 108 µM), most hits filed as inhibitors; hit rate 1.1% among 580,000; P18054
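Purified human 12hLO at 150 nM in 25 mM Hepes, 0.01% Triton X-100, pH 7.0, preincubated 15 min at room temperature with compound. Reaction started with 40 uM arachidonic acid, 30 min at room temperature. Hydroperoxide measured by Fe-xylenol orange, 573/405 nm absorbance ratio.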
LDHA inh: inhibitors of human lactate dehydrogenase A | P00338 | purified LDHA, NADH/diaphorase-resazurin fluorescence; stronger effect = lower value | activity change, % (values are at about 110 or 230 µM) | hit rate 0.15% among 480,000 | AID 1347041; in the data active = activity change below about -30%; inconclusive = mostly about -25% to -30%
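Human LDH5 at 2 nM final in Tris HCl pH 7.4 with 0.06 mM NADH and 0.2 mM pyruvate, reacted 5 minutes at room temperature. Remaining NADH coupled via diaphorase/resazurin; resorufin fluorescence read at 0 and 20 minutes, normalized to enzyme-free and DMSO wells.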
FLuc counter 3: blocks purified firefly luciferase in Nrf2 counterscreen | hit rate 4% among 1,400 | purified firefly luciferase, luminescence inhibition | shares compounds with Nrf2 block | Potency, µM (titrated, usually from 57.5 µM), actives largely listed as inhibitors; note: nearly all actives have a fitted effect of over 65% in size
A549 tox-2: A549 cytotoxicity, Nrf2 inhibitor counterscreen | shares compounds with Nrf2 block | A549 ARE-Fluc cells, cytotoxicity counterscreen | Potency, µM (titrated, usually from 46.1 µM), usual class: inhibitors | hit rate 2% among 1,400 | AID 720523;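 note: cells exposed to compounds for 18 to 24 hours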
Nrf2 ARE inh: reduces Nrf2 ARE reporter signal in A549 cells; shares compounds with Nrf2 block; A549 ARE-firefly luciferase reporter, luminescence; Potency, µM (doses to about 46.1 µM), usual class: inhibitors; hit rate 74% among 1,400; note: nearly all actives have a fitted effect of over 65% in size
Numbers stand for hits; [ ] = dose if it differs, or a comment. An excerpt weighted towards active compounds, which were near 2.7% of everything screened. Unless noted, calls come from the whole dose curve; as a rule, active = well fitted curve in the direction sought with a large enough effect; inconclusive = small, poorly fitted or top-dose-only effect, or another doubt; inactive = no such curve, though single readings can be large; an effect the other way counts as inactive or inconclusive.

What do the screens show for `Cc1ccc(C)c(NC(=S)NC(NC(=O)/C=C/c2ccccc2)C(Cl)(Cl)Cl)c1` (configuration not stated)?
ERG Ets-DNA blk: inactive; Nrf2 activator: inactive; A549 tox-1: inactive; Nrf2 block: 8.2µM; 12-LOX inh: inactive; LDHA inh: inactive; FLuc counter 3: inactive; A549 tox-2: inconclusive; Nrf2 ARE inh: 0.37µM

Results for O=C(c1ccc(F)cc1)[C@@H]1[C@@H]2CCCN2[C@]2(C(=O)Nc3ccc(F)cc32)[C@@]12C(=O)Nc1ccccc12 ?
12-LOX inh: inconclusive; LDHA inh: inactive

How did CCCCOCCCNc1ncnc2c1[nH]c1ccccc12 do in these assays?
ERG Ets-DNA blk: inactive; Nrf2 activator: inactive; A549 tox-1: inactive; Nrf2 block: 9.2µM; 12-LOX inh: inactive; LDHA inh: inactive; FLuc counter 3: inactive; A549 tox-2: inactive; Nrf2 ARE inh: 12µM

How did COc1ccc(C)cc1NC(=O)C1CCCN(c2ncnc3onc(-c4ccc(F)cc4)c23)C1 (configuration not stated) do in these assays?
12-LOX inh: inactive; LDHA inh: inactive

How did CC[C@]12c3[nH]c4ccc(Cl)cc4c3CCN1C(=O)[C@@H](CC(=O)NC/C=C(\C)CCC=C(C)C)C[C@@H]2C(=O)N1CCN(C(=O)c2ccco2)CC1 do in these assays?
ERG Ets-DNA blk: inactive; Nrf2 activator: inactive; A549 tox-1: inconclusive; Nrf2 block: 6.51µM; 12-LOX inh: inconclusive; LDHA inh: inactive; FLuc counter 3: inactive; A549 tox-2: inconclusive; Nrf2 ARE inh: 16.4µM

Results for O=C(NCc1n[nH]c(=O)c2ccccc12)c1cc(Cl)ccc1Cl ?
12-LOX inh: inactive; LDHA inh: inactive

How did Fc1ccccc1CN1CCc2ccccc2C1 do in these assays?
12-LOX inh: inconclusive; LDHA inh: inactive

How did O=NN(CCc1ccncc1)c1ccc(OCc2ccccc2)cc1 do in these assays?
ERG Ets-DNA blk: inactive; Nrf2 activator: inactive; A549 tox-1: inactive; Nrf2 block: 6.5µM; 12-LOX inh: inconclusive; LDHA inh: inactive; FLuc counter 3: inactive; A549 tox-2: inactive; Nrf2 ARE inh: 5.8µM

What do the screens show for `Cc1ccc(NC(=O)CCN2C(=O)c3cccc4cccc(c34)C2=O)cc1`?
ERG Ets-DNA blk: inactive; Nrf2 activator: inactive; A549 tox-1: inactive; Nrf2 block: inconclusive; 12-LOX inh: inactive; LDHA inh: inactive

How did N#C/C(=C/c1cccc(OC(F)F)c1)c1ccccn1 do in these assays?
12-LOX inh: inconclusive; LDHA inh: inactive

How did C/C(=N\NC(=O)COc1ccccc1-c1ccccc1)c1ccccn1 do in these assays?
ERG Ets-DNA blk: inactive; Nrf2 activator: inconclusive; A549 tox-1: inconclusive; Nrf2 block: 4.6µM; 12-LOX inh: inactive; LDHA inh: inactive; FLuc counter 3: inactive; A549 tox-2: inactive; Nrf2 ARE inh: 1.3µM

Results for Cc1cc(N(C)C)cc(C)c1/C=C/c1cc[n+](C)c2ccccc12 ?
FLuc counter 3: inactive; A549 tox-2: inactive

What do the screens show for `COc1cc(C=NO)nc(-c2ccccn2)c1`?
Nrf2 activator: inactive; A549 tox-1: inactive; Nrf2 block: 1.2µM; 12-LOX inh: inactive; LDHA inh: inactive; FLuc counter 3: inactive; A549 tox-2: inactive; Nrf2 ARE inh: 2.6µM

Results for O=C(Nc1ccc(S(=O)(=O)N2CCOCC2)cc1)c1ccc(CN2CCc3ccccc3C2)cc1 ?
ERG Ets-DNA blk: inactive; Nrf2 activator: inactive; A549 tox-1: inconclusive; Nrf2 block: 0.82µM; LDHA inh: inactive; FLuc counter 3: inactive; A549 tox-2: inactive; Nrf2 ARE inh: 1.6µM

Results for Cc1ccc(Cl)cc1N1CCN(C(=O)c2cc3c(=O)[nH]c4ccccc4c3n2C)CC1 ?
ERG Ets-DNA blk: inactive; Nrf2 activator: inactive; A549 tox-1: inactive; Nrf2 block: 4.1µM; 12-LOX inh: inactive; LDHA inh: inactive; FLuc counter 3: inactive; A549 tox-2: inactive; Nrf2 ARE inh: inconclusive

How did Cc1ccc(S(=O)(=O)NCc2ccccn2)c(C)c1C do in these assays?
ERG Ets-DNA blk: inactive; Nrf2 activator: inactive; A549 tox-1: inactive; Nrf2 block: inactive; 12-LOX inh: inconclusive; LDHA inh: inactive

Results for O=C(Nc1cccc(CN2CCOC2=O)c1)N1CCN(c2ccccc2)CC1 ?
12-LOX inh: inconclusive; LDHA inh: inactive

What do the screens show for `CCN(c1ccccc1)S(=O)(=O)c1cc(C(=O)Nc2ccc(Br)cc2)ccc1F`?
ERG Ets-DNA blk: inactive; Nrf2 activator: inactive; A549 tox-1: inconclusive; Nrf2 block: 5.8µM; 12-LOX inh: inactive; LDHA inh: inactive; FLuc counter 3: inactive; A549 tox-2: inactive; Nrf2 ARE inh: 11.6µM

Results for Cc1ccc(-c2csc(Cc3nc(-c4cc5ccccc5oc4=O)cs3)n2)cc1 ?
Nrf2 activator: inactive; A549 tox-1: inactive; Nrf2 block: 4.61µM; 12-LOX inh: inactive; LDHA inh: inactive; FLuc counter 3: inactive; A549 tox-2: inactive; Nrf2 ARE inh: 7.31µM

How did COc1ccc(CC(=O)Nc2cc(S(=O)(=O)N3CCCCC3)ccc2C)cc1OC do in these assays?
ERG Ets-DNA blk: inactive; Nrf2 activator: inactive; A549 tox-1: inconclusive; Nrf2 block: 4.1µM; 12-LOX inh: inactive; LDHA inh: inactive; FLuc counter 3: inactive; A549 tox-2: inactive; Nrf2 ARE inh: 7.3µM

Results for COc1cc(CNc2ccc(N3CCOCC3)cc2)cc(Br)c1OC ?
ERG Ets-DNA blk: inactive; Nrf2 activator: inactive; A549 tox-1: inactive; Nrf2 block: inactive; 12-LOX inh: inconclusive; LDHA inh: inactive

Results for CC(=O)Nc1nc(=O)c2ccccc2s1 ?
ERG Ets-DNA blk: inactive; Nrf2 activator: inconclusive; A549 tox-1: inactive; Nrf2 block: inactive; 12-LOX inh: inconclusive; LDHA inh: inactive
